Reference: publication PMC4336329 (PLoS ONE, 2015)
About 14,000 (4.5%) of roughly 310,000 compounds showed an effect of 50% or more. The effect is printed as a negative number. For the sample, strong results were picked, then their nearest neighbours and some compounds at random.

The compounds below were run against human ether-à-go-go-related gene (hERG) potassium channel (human, UniProt Q12809) (assay: primary screen, population patch clamp on CHO cells stably expressing hERG; higher = less effect of the substance).
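Note: peak tail current of the secondary pulse compared with the same well before compound.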

human ether-à-go-go-related gene (hERG) potassium channel, sequence (Q12809 whole entry, looked up): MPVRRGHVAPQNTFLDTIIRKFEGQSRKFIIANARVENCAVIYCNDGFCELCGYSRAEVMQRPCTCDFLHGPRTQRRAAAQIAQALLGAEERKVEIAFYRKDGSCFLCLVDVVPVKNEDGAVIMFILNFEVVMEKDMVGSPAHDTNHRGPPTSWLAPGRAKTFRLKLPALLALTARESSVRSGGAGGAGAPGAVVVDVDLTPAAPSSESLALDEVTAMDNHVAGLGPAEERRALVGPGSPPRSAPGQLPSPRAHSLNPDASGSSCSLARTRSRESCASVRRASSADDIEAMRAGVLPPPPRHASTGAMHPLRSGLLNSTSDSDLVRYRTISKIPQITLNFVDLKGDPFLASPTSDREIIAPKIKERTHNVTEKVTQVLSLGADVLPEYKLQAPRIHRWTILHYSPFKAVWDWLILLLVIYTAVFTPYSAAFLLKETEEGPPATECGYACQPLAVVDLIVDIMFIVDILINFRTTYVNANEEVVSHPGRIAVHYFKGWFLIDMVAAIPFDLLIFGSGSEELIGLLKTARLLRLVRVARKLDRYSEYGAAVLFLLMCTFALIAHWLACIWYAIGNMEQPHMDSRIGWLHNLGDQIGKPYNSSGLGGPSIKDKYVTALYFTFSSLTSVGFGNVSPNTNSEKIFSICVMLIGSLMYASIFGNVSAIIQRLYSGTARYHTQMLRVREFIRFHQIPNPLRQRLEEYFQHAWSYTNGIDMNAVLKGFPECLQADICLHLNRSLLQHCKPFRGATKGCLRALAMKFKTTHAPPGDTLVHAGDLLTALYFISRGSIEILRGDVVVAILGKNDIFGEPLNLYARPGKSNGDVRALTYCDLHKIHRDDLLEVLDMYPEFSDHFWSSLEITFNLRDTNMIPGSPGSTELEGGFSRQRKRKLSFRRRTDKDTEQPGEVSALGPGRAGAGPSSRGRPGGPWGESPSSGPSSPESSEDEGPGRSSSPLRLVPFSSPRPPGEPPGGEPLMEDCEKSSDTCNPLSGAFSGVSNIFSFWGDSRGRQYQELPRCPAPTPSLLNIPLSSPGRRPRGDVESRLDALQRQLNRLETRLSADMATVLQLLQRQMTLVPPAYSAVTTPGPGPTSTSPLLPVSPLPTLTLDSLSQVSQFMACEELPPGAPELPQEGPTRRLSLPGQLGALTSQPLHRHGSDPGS

SMILES | hERG current change (%, negative = inhibition) at 10uM [%]
CCOC(=O)N1CCN(C(=O)CS(=O)(=O)Cc2nc(-c3ccccc3F)oc2C)CC1 | -13.6
O=C(NCc1ccccc1)c1cccc(OCC(=O)N2CCN(C(=O)c3ccco3)CC2)c1 | -41.1
O=C(CNC(=O)c1[nH]cnc1C(=O)N[C@@H](Cc1ccccc1)C(=O)OCc1ccccc1)OCc1ccccc1 | 7.48
COc1ccc([C@H]2CC(=O)C=C(c3cccc(Cl)c3)C2)cc1 | -11.8
Cc1ccc(OCc2cc(C(=O)N3CCC(Oc4cccnc4)CC3)no2)cc1C | -56.7
Cc1nc2cc(C(F)(F)F)ccc2n1C1CCN(Cc2nnnn2Cc2cccs2)CC1 | -36.6
CCN(CC)S(=O)(=O)c1ccc(C)c(NC(=O)Cn2cnc3cc([N+](=O)[O-])ccc3c2=O)c1 | -55.7
CC(=O)Cc1nsc(NC(=O)c2ccc(-c3cc(C(F)(F)F)ccc3Cl)o2)n1 | 22.7
COc1nc(NCCN2CCOCC2)nc(Nc2ccccc2)n1 | -50.5
COc1ccccc1Nc1c2c(nc3ccccc13)CCC2 | -45.6
O=S(=O)(c1ccc(Cl)cc1)N1CCN(CCc2ccncc2)CC1 | -55.3
CCn1nc(-c2ccccc2)nc2c(=O)n(C)c(=O)nc1-2 | -27.6
N#CC1CCCc2c1[nH]c1ccc([N+](=O)[O-])cc21 (stereo not shown) | 12.5
CCCCN1C(=O)C(O)=C(C(C)=O)C1c1ccccc1 (stereo not shown) | 11
CN1CCC(NC(=O)NC2CCCCC2)CC1 | 11.9
CCn1c(SCC(=O)c2ccc(Cl)s2)nnc1-c1cccs1 | -35.5
COc1ccc2c(c1)c(/C=C/c1cc[n+](C)cc1)cn2C.[I-] | 12.9
COc1cccc(NC(=O)CSc2nc3c(sc4ccccc43)c(=O)n2CCCN2CCCC2)c1 | -69.8
CCN(CC)S(=O)(=O)c1cc(NC(=O)[C@@H](NC(N)=O)C(C)C)ccc1C | 15.5
O=C(OCc1csc(-c2ccccc2)n1)c1ccccc1O | 29.6
O=C(CSc1nnnn1-c1ccccc1)Nc1ccc(Cl)cn1 | 2.66
CCOc1ccc(NC(=S)N(CCCN2CCCC2)Cc2cccn2Cc2ccc(Cl)cc2)cc1 | -58.4

SMILES | hERG current change (%, negative = inhibition) at 10uM [%]
COC(=O)c1ccc(CO/N=C2\CCCc3nonc32)cc1 | -35.1
CN(C)S(=O)(=O)c1ccc(NC(=O)CN2CCN(c3ccccn3)CC2)cc1 | 13.9
Cc1cc(Cl)ccc1OC(C)C(=O)OCC(=O)Nc1ccc2[nH]c(=O)[nH]c2c1 (stereo not shown) | -3.04
CCN1CCN(S(=O)(=O)c2ccc(Cl)c(C(=O)Nc3ccccc3N3CCCCC3)c2)CC1 | 12.8
COc1ccccc1CN1CCN(Cc2nc(-c3cccs3)no2)CC1 | -42.8
O=C(c1cccnc1Nc1ccccc1F)N1CCOCC1 | 11.7
CCN(c1ccccc1)S(=O)(=O)c1ccc2ccccc2c1 | -3.29
Nc1nc(CN2CCN(C(=O)c3ccco3)CC2)nc(Nc2cccc(Cl)c2)n1 | -78.6
CCCc1nc(C)cc(N2CCN(c3ccccc3)CC2)n1.Cl | -51.7
O=C(Nc1nc2ccc(S(=O)(=O)N3CCCC3)cc2s1)c1ccco1 | 11.5
CC(C)Oc1cccc(C(=O)Nc2ccc(NC(=O)c3ccco3)cc2)c1 | 6.06
O=C(Nc1ccc2c(c1)OCO2)c1cc(-c2ccncc2)nc2ccccc12 | -3.22
N#Cc1ccccc1Sc1ccccc1C(=O)NCC(c1ccco1)N1CCCC1 (stereo not shown) | -27.9
O=C(NCc1nnc(SCC(=O)N2CCCC2)o1)c1ccco1 | -7.2
COc1ccc(C/C(N)=N/OC(=O)c2cccs2)cc1 | 12.8
CN1CCN(Cc2nc3c(c(=O)n(C)c(=O)n3C)n2CCCc2ccccc2)CC1 | -13.4
O=C(Nc1c(F)cc(F)cc1Br)c1cc(S(=O)(=O)N2CCN(c3ccccn3)CC2)ccc1F | -15.9
COc1cccc(/C=C/C2=CC(C)(C)NC(=S)N2)c1 | 16
CCN(CC)S(=O)(=O)c1ccc(C(=O)NCCCN=C2NS(=O)(=O)c3ccccc32)cc1 | -5.24
Cc1ccc2nc3sc(C(=O)N4CCCc5ccccc54)c(N)c3cc2c1 | 2.69
COc1ccc(-n2c(SCC(=O)Nc3nccs3)nnc2-c2ccccc2)cc1 | -62.5
